p53ts 32C kill: qHTS Screen for Compounds that Selectively Target Cancer Cells with p53 Mutations: Cytotoxicity of p53ts Cells at the Permissive Temperature; H1299-p53A138V at 32C, ATP luminescence viability, 24 h; Potency, µM (titrated, usually from 46.1 µM), for inactives: at the highest dose activity change, negative = cytotoxicity, actives largely listed as cytotoxic; hit rate 0.93% among 130,000; AID 924, 2007;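 note: 0% = DMSO and -100% = full killing by reference compound; nearly all actives have a fitted effect of over 55% in size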
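Cells: H1299 p53ts (A138V), 600/well, pre-incubated 16–30 h at 37C. Cpd up to 46 uM, 24 h, 32C. Readout: ATPlite luminescence, 20 min RT. Normalization: DMSO vs tamoxifen 100 uM. AC50 by Hill equation.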
Imprint erasure: qHTS Assay for Compounds that Induce Erasure of Genomic Imprints; mouse ES Peg3-LacZ reporter, beta-gal luminescence, 40 h; hit rate 0.02% among 110,000; AID 1948, 2009; Potency, µM (doses to about 60.7 µM), inactives show at the top dose activity change, positive = activation, hits mostly activators
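Imprint erasure is scored as LacZ activity from the silenced maternal Peg3 allele in feeder-free female ES cells cultured 40 h with LIF. Luminescence is normalized to in-plate negative controls and fitted to the Hill equation.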
p53ts 39C kill: qHTS Screen for Compounds that Selectively Target Cancer Cells with p53 Mutations: Cytotoxicity of p53ts Cells at the Nonpermissive Temperature | H1299-p53A138V viability at 39C, ATP luminescence, 24 h | Potency, µM (titrated, usually from 46.1 µM), inactives show top-dose activity change, negative = cell killing, most hits filed as cytotoxic | hit rate 1.5% among 130,000 | AID 902, 2007; note: % is set by controls: 0 for no effect and ±100 for the full control effect; nearly all actives have a fitted effect of over 55% in size
An asterisk follows results filed as active; ? = inconclusive; · = no result given; [ ] = another dose, or the depositor's remark. Only some compounds are listed: those with a hit (about 1.6% of all), similar ones and a draw of the others. Calls come from the whole dose curve; as a rule, active = well fitted curve in the direction sought with a large enough effect; inconclusive = small, poorly fitted or top-dose-only effect, or another doubt; inactive = no such curve, though single readings can be large; an effect the other way counts as inactive or inconclusive. Potency is the fitted concentration of half-maximal effect.

SMILES | p53ts 32C kill | Imprint erasure | p53ts 39C kill
Cc1ccc(C(=O)Nc2c(C(=O)NCc3ccc(Cl)cc3)sc3nc(C)cc(C)c23)cc1 | ? | -9%[10.9 µM] | ?
N#CCC(=O)NCC1(c2ccccc2)CCCC1 | 3% | ? | 15%
O=C(NCCN1CCOCC1)c1ccc(Cc2nc3ccccc3[nH]2)cc1 | -7% | · | 2%
CC(=O)c1ccc(NC(=O)c2noc3c2CCCCC3)cc1 | -17% | -16% | -10%
CN(C)C(=O)c1c(NC(=O)c2ccco2)sc2c1CCCCC2 | -1% | · | 19%
CCc1nc2nc(C)cc(Nc3ccc(OC)cc3)n2n1 | 9% | -4%[10.9 µM] | -3%
COc1ccc(-c2cc(C(F)(F)F)nc(SCCC(=O)Nc3ccc(F)cc3F)n2)cc1 | -2% | -5%[10.9 µM] | -12%
Cc1cc(-n2c(SCc3ccccc3F)nc3[nH]ncc3c2=O)ccc1Cl | 12% | -11%[10.9 µM] | 16µM*
CN1C(=O)CSc2ccc(NC(=O)N3CCN(c4ccccn4)CC3)cc21 | -14% | -21% | -8%
CNC(=O)c1cnc2sc(N3CCC(C)CC3)nn2c1=O | -22% | -12%[10.9 µM] | -25%
Cn1cc(SCC(=O)NCc2ccc3c(c2)OCO3)c2ccccc21 | -15% | -87% | 6%
CCCCN(CC)CCNC(=O)c1cc2c(-c3ccc(Cl)cc3)nn(C)c2s1 | 1% | -5%[10.9 µM] | 16µM*
O=C(c1cccn1-c1nnc(N2CCCCC2)s1)N1CCN(c2ccc(Cl)cc2)CC1 | -6% | -15%[10.9 µM] | 8%
CCN(CC)CCCn1c(-c2ccccc2)nc2c(N(CCOC)CCOC)nc(C)nc21 | 4% | -13% | -2%
CCc1ccc(-n2nnc(-c3nsc(NC(=O)c4ccccc4Cl)n3)c2C)cc1 | -1% | -5%[10.9 µM] | -26%
C/C(=C\C(=O)c1ccc(C)o1)Nc1ccc2c(c1)OCO2 | -5% | -12% | 1%
CCOc1ccc(-c2oc3cc(Cl)ccc3c(=O)c2O)cc1OC | -15% | 6%[10.9 µM] | 7.9µM*
CC1CCCN(CCCNC(=O)c2ccc3c(c2)N(Cc2cccc(Cl)c2)C(=O)c2ccccc2S3(=O)=O)C1 (centres undefined) | 3% | -17%[10.9 µM] | 13µM*
c1ccc2cc(NCNc3ccc4ccccc4c3)ccc2c1 | -7%[9.22 µM] | -9%[10.9 µM] | -4%[9.22 µM]
Cc1cc(=O)oc2cc(OCC(=O)Nc3c(C(C)C)cccc3C(C)C)ccc12 | -2% | -12%[10.9 µM] | 3%
COc1ccccc1-c1nn(CCC(=O)Nc2ccc(C)cc2)c2nc(C)cc(C)c12 | 7% | -11%[10.9 µM] | 5%
O=C(/C=C/N1CCOCC1)c1coc2ccccc12 | 16µM* | · | ?
CCOc1cccc2cc(-c3nc4ccc(C(=O)O)cc4[nH]3)c(=O)oc12 | ? | -77%[10.9 µM] | 16µM*
O=C(c1ccco1)N1CCC2(CC1)CCN(c1ccccc1)CC2 | -4% | · | -17%
Cc1cc(C)c(Cn2c(C)c(CNCc3ccccc3C)c(C(=O)O)c2C)c(C)c1 | -2% | -14%[10.9 µM] | -13%
SMILES | p53ts 32C kill | Imprint erasure | p53ts 39C kill
N#C/C(=C\c1ccc(Sc2ccc(Cl)cc2)o1)c1nc2ccccc2[nH]1 | · | · | 1%
Cc1nc2nc(-c3ccccc3)cc(=O)n2[nH]1 | 16µM* | -89% | 13µM*
CCS(=O)(=O)CCSc1nc(-c2ccc(Br)cc2)cc(-c2ccccc2)c1C#N | 3% | -21%[10.9 µM] | ?
CCc1cccc(-n2c(=O)c3cccnc3n2CC(=O)NCc2ccc(C)cc2)c1 | 16% | -10%[10.9 µM] | -5%
Cc1ccc(-n2ncc3c(N(CCO)Cc4ccccc4)ncnc32)cc1 | -17% | -10%[10.9 µM] | ?
COc1ccc(N2CCN(c3oc(-c4ccccc4C)nc3S(=O)(=O)c3ccccc3)CC2)cc1 | 11% | -20%[10.9 µM] | 19%
c1ccc2nc(-c3nc4ccccc4[nH]3)ccc2c1 | 3.2µM* | -94% | 2µM*
O=C1C(Nc2ccccc2)=CC(c2ccc(Br)cc2)N1c1ccccc1 (centres undefined) | 4% | -11%[10.9 µM] | -5%
Cc1ccc(/C=c2/sc3n(c2=O)CCCN=3)o1 | -23% | · | -19%
CC(C)c1ccc(NC(=O)C2CCCN(S(=O)(=O)c3ccc4[nH]c(=O)ccc4c3)C2)cc1 (centres undefined) | ? | -10%[10.9 µM] | 10µM*
CCOc1ccc(N2C(=O)CC(Sc3nc(C)cc(C)n3)C2=O)cc1 (centres undefined) | 8% | -7% | -7%
C=C1C(=O)O[C@@H]2[C@H]3O[C@]3(C)CCC=C(C)CC[C@@H]12 | 13µM* | -31% | 13µM*
COC(=O)c1ccc2c(=O)n(CCCCCC(=O)N3CCN(c4cc(Cl)ccc4C)CC3)c(=O)[nH]c2c1 | 6.3µM* | -11%[10.9 µM] | 4µM*
CCN1CCN(CCCNC(=O)c2cc3c(s2)-c2ccccc2OC3)CC1 | -19% | -4%[10.9 µM] | -26%
CC(=O)Nc1ccc(NC(=O)CCc2c(C)nc3c(c(C)nn3-c3ccc(C)cc3)c2C)cc1 | -7% | 11%[10.9 µM] | 7.9µM*
CCCOc1ccc(C(=O)Nc2cccc(NC(=O)c3ccc(Cl)cc3Cl)c2)cc1 | ? | -13%[10.9 µM] | 7.9µM*
CN(C)c1ccc(Nc2nc(-c3cccnc3)cs2)cc1 | 3.2µM* | -87% | 3.2µM*
O=C(Nc1ccccc1)NC1CCS(=O)(=O)C1 (centres undefined) | 0% | · | 7%
COc1ccc2nc(SCC(N)=O)[nH]c2c1 | 4% | -16% | 8%
COc1ccc(-c2ccc(-c3nnc(-c4cc(OC)ccc4OC)o3)cc2)cc1 | 21% | -2% | 2%
COCCNC(=O)Cn1c(=O)n(-c2ccc(C)c(C)c2)c(=O)c2c3c(sc21)CCCCC3 | 12% | -7%[10.9 µM] | -13%
Cc1ccc(Cn2c(C(=O)O)c(CNCc3ccc(OC(C)C)cc3)c3ccc(C)cc32)cc1 | -7% | -14%[10.9 µM] | 16µM*
O=C(Nc1cc(Cl)cc(Cl)c1)c1ccc(F)c(S(=O)(=O)NC2CCCC2)c1 | ? | -15%[10.9 µM] | 13µM*
COc1ccc(CCNC(=O)CN(c2ccc(C)cc2)S(=O)(=O)c2ccc(OC)cc2)cc1 | -3% | -16%[10.9 µM] | -2%
CC(C)CN(CCNC(=O)c1cc(-c2ccc(Cl)s2)nc2ccccc12)CC(C)C | 8% | -13%[10.9 µM] | 6%
SMILES | p53ts 32C kill | Imprint erasure | p53ts 39C kill
Cc1cccc(NC(=O)CSc2ncc(-c3ccc(Br)cc3)[nH]2)c1 | ? | 27%[10.9 µM] | 13µM*
CC(C)c1ccc(OCc2nc(-c3ccccn3)no2)c(Br)c1 | ? | -58% | ?
Cc1occc1-c1nc(-c2ccncc2)no1 | -7% | -63% | -2%
O=c1cc(-c2ccccc2)nc2nc(CCc3ccccc3)[nH]n12 | 13% | -9% | 8%
COc1ccc(OC)c2c(=S)c3ccccc3[nH]c12 | 2% | -20% | -11%
CCc1nn2cc(-c3ccccc3)nc2s1 | 10µM* | -91% | 16µM*
CCOC(=O)c1ccc(N2C(=O)c3n[nH]c(-c4cccs4)c3C2c2cccc(F)c2)cc1 (centres undefined) | 17% | -7%[10.9 µM] | 6.3µM*
COc1cc(Cl)c(C)cc1NC(=O)c1nn(C)c2c1CSc1ccccc1-2 | 9% | -13%[10.9 µM] | 15%
Fc1ccc(-c2cn3cc(Cc4ccccc4)sc3n2)cc1 | 2.2µM* | -24%[10.9 µM] | 5µM*
